# Laboratory results published in PubChem BioAssay (EPA / NIEHS).
# The source made the active and inactive calls. The calls were made as follows: active = hit-call score of the fitted dose curve at least 0.9, where 1 is the maximum; inactive = score below 0.9.
# Assay: ATG_PBREM_CIS: Attagene CIS-FACTORIAL HepG2 Assay for human Phenobarbital-responsive Enhancer Module (PBREM) (AID 2282955)
# Settings: HepG2 PBREM cis-reporter, Attagene multiplexed transcription; actives raise or lower the signal
# Description: ATG_CIS is a cell-based, multiplexed-readout assay that uses HepG2, a human liver cell line, with measurements taken at 24 hours after chemical dosing in a 24-well plate.ATG_PBREM_CIS is one of 52 assay component(s) measured or calculated from the ATG_CIS assay. It is designed to make measurements of mRNA induction, a form of inducible reporter, as detected with fluorescence intensity signals by Reverse transcription polymerase chain reaction (RT-PCR) and Capillary electrophoresis technology.Data from the assay component ATG_PBREM_CIS was analyzed into 1 assay endpoint. This assay endpoint, ATG_PBREM_CIS, was analyzed with bidirectional fitting relative to DMSO as the negative control and baseline of activity. Using a type of inducible reporter, measures of mRNA for gain or loss-of-signal activity can be used to understand the reporter gene at the transcription factor-level as they relate to the gene NR1I3. Furthermore, this assay endpoint can be referred to as a primary readout, because this assay has produced multiple assay endpoints where this one serves a reporter gene function. To generalize the intended target to other relatable targets, this assay endpoint is annotated to the nuclear receptor intended target family, where the subfamily is non-steroidal.
# Human liver HepG2 cells are transiently transfected with multiple reporter transcription units (MRTUs) in 6-well plates using FuGene 6 reagent (Roche; 3 ml FuGene/1 mg DNA). The MRTU constructs are regulated by a cis-regulating element (promoter). […] A major difference between the CIS and TRANS system is that in CIS activities of endogenous TFs are measured, whereas the TRANS assay evaluates changes in activities of exogenous, chimeric NR-Gal4 proteins. […] At the end of 24 hour incubation, total RNA was isolated using TriZol reagent (Invitrogen). The isolated RNA is then reverse-transcribed using oligo(dT) primer and Mo-MLV reverse transcriptase (Invitrogen) with DNAse I (Ambion) treatment for 30 min. The one-tenth of the produced cDNA was amplified by PCR using Taq DNA polymerase (Invitrogen) and two reporter sequence-specific primers. The PCR products were fluorescently labeled by primer extension with 6-arboxyfluorescein (6-FAM) 5'-labeled reporter sequence-specific primer (2 min at 95 C, 20 s at 68 C and 10 min at 72 C) and these products were digested with 5U of HpaI (New England Biolabs) for 2h at 37 C. The fragments were purified using Qiaquick PCR columns (Qiagen), analyzed on an ABI 3130xL genetic analyzer (Applied Biosystems) with peak positions identified by using a set of X-rhodamine (ROX)-labeled MapMarker1000 molecular weight standards (BioVentures). The raw capillary electrophoresis data was processed using Attagraph software (Attagene).
SMILES,outcome,AC50
CC[C@H](C)[C@H]1O[C@]2(C=C[C@@H]1C)C[C@@H]1C[C@@H](C/C=C(\C)[C@@H](O[C@H]3C[C@H](OC)[C@@H](O[C@H]4C[C@H](OC)[C@@H](NC)[C@H](C)O4)[C@H](C)O3)[C@@H](C)/C=C/C=C3\CO[C@@H]4[C@H](O)C(C)=C[C@@H](C(=O)O1)[C@]34O)O2,inactive,–
COc1cc(OC)nc(Sc2cccc(Cl)c2C(=O)O)n1,inactive,–
C#CC(C)(C)NC(=O)c1cc(Cl)cc(Cl)c1,–,50 µM (active)
CCc1cccc(C)c1N(C(=O)CCl)C(C)COC (stereo not given),–,7.5 µM (active)
CCOP(=O)(SC(C)CC)N1CCSC1=O (stereo not given),inactive,–
CC(C)N(C(=O)SCC(Cl)=C(Cl)Cl)C(C)C,inactive,–
CSC1=N[C@@](C)(c2ccccc2)C(=O)N1Nc1ccccc1,–,21.7 µM (active)
CCC(=NOC/C=C/Cl)C1=C(O)CC(C2CCOCC2)CC1=O (stereo not given),inactive,–
COc1cccc(C(=O)NN(C(=O)c2cc(C)cc(C)c2)C(C)(C)C)c1C,–,3.46 µM (active)
COP(=O)(NC(C)=O)SC (stereo not given),inactive,–
CSc1nc(NC(C)C)nc(NC(C)C)n1,inactive,–
CC1(C(=O)Nc2ccc(O)c(Cl)c2Cl)CCCCC1,–,5.86 µM (active)
C#CCC1=C(C)C(OC(=O)C2C(C=C(C)C)C2(C)C)CC1=O (stereo not given),–,4.27 µM (active)
CCCCOC(=O)c1ccccc1C(=O)O,inactive,–
CNC(=O)ON=C(SC)C(=O)N(C)C,inactive,–
CCNc1nc(Cl)nc(NC(C)(C)C#N)n1,inactive,–
CCCOc1nn(C(=O)NS(=O)(=O)c2ccccc2C(=O)OC)c(=O)n1C,inactive,–
CCOP(=S)(OCC)Oc1ccc2c(C)c(Cl)c(=O)oc2c1,inactive,–
COP(=O)(OC)SCn1c(=O)oc2cc(Cl)cnc21,inactive,–
CCOC(=O)COc1cc(-c2nn(C)c(OC(F)F)c2Cl)c(F)cc1Cl,inactive,–

SMILES,outcome,AC50
CNc1cnn(-c2cccc(C(F)(F)F)c2)c(=O)c1Cl,inactive,–
C=C(C)[C@H]1Cc2c(ccc3c2O[C@@H]2COc4cc(OC)c(OC)cc4[C@@H]2C3=O)O1,–,0.0505 µM (active)
CON=C(C(=O)OC)c1ccccc1CON=C(C)c1cccc(C(F)(F)F)c1,inactive,–
COc1ccc(C(=CC(=O)N2CCOCC2)c2ccc(Cl)cc2)cc1OC,–,24.9 µM (active)
CCCCOC(=O)[C@@H](C)Oc1ccc(Oc2ccc(C#N)cc2F)cc1,inactive,–
CC(COc1ccc(Oc2ccccc2)cc1)Oc1ccccn1 (stereo not given),–,13.8 µM (active)
CCc1cccc(CC)c1N(COC)C(=O)CCl,inactive,–
CCCCSP(=O)(SCCCC)SCCCC,–,50 µM (active)
CCOP(=S)(OCC)Oc1ccc([N+](=O)[O-])cc1,inactive,–
CCCSP(=O)(OCC)Oc1ccc(Br)cc1Cl (stereo not given),inactive,–
O=[N+]([O-])c1cc(C(F)(F)F)c(Cl)c([N+](=O)[O-])c1Nc1ncc(C(F)(F)F)cc1Cl,inactive,–
CN(C)NC(=O)CCC(=O)O,inactive,–
CNC(=O)Oc1cccc2c1OC(C)(C)O2,inactive,–
CCC(=O)Nc1ccc(Cl)c(Cl)c1,inactive,–
CC(Oc1cccc(Cl)c1)C(=O)O (stereo not given),inactive,–
CCOP(=O)(NC(C)C)Oc1ccc(SC)c(C)c1 (stereo not given),–,16.2 µM (active)
CCOP(=S)(OCC)Oc1cc(C)nc(C(C)C)n1,–,9.92 µM (active)
CN(C)C(=O)Nc1cccc(C(F)(F)F)c1,inactive,–
Cc1ccn2nc(S(=O)(=O)Nc3c(F)cccc3F)nc2n1,inactive,–
CCOP(=S)(Oc1cnc(C(C)(C)C)nc1)OC(C)C (stereo not given),–,21.2 µM (active)
